The values below come from PubChem BioAssay AID463173 (ICCB-Longwood Screening Facility, Harvard Medical School, 2010).

SMILES strings stand for the structures. Among all 52,000 compounds or so, about 1,700 (3.3%) were called active. Rule as the data show it: active = survival mostly below about 52% (no sharp cut-off); inactive = mostly above about 56%. Many of the other results were omitted from the sample, so actives are more common in it than they were.

The test system of the assay is Wild type. Description: growth inhibition of S. aureus wild type versus tarO mutant, primary screen, teichoic acid synthesis inhibitors, RN4220, OD600 (AID 463173). To be noted: S. aureus RN4220 wild type/DeltatarO growth, OD600, 18 h, stronger effect = lower value, screened at 18.75 µg/mL (by protocol).
Take `Oc1ccccc1C(C#Cc1ccccc1)N1CCOCC1` (configuration not stated): the survival is 110% (inactive).
In the case of `CCOc1ccc(NC(=O)NCCN2CCN(c3cc(Cl)ccc3C)CC2)cc1`, the survival is 53% (inactive).
The value for `COc1ccc(NC(=O)NC2COc3ccccc3C2)c(OC)c1` (configuration not stated) was 88% (inactive).
Under `COc1cccc(-c2nc(-c3ccc(-c4ccccc4)nc3OC)no2)c1` stands 2% (active).
The value for `O=C(CCCn1c(=O)c2cccn2c2ccccc21)NCc1ccccc1Br` was 55% (inactive).
`CC1CCCCN1C(=O)CSc1nc(C2CC2)nc2ccccc12` (configuration not stated): the survival was 110% (inactive).
The value for `O=C(NCCc1ccc(Cl)cc1)c1ccc2c(c1)N(Cc1ccc(F)cc1)C(=O)CS2` was 10% (active).
Under `O=C(CN1CCCC1)Nc1nc(-c2ccc3c(c2)CCN3C(=O)C2CC2)cs1` stands 116% (inactive); under `CCCCOc1ccc(CNC(=O)c2ccc3c(c2)N(C)C(=O)C2CCCCN32)cc1` (configuration not stated), 88% (inactive); under `CCOc1ccc(CNC(=O)c2cc3c(=O)n(C)c4ccccc4c3s2)cc1`, 84% (inactive).
The value for `CCOC(=O)c1cccc(Nc2c3c(nc4ccccc24)CCC3)c1` was 73% (inactive); that for `C/C=C/C(=O)N1CCCC(c2nc(-c3cccc(OC)c3)no2)C1` (configuration not stated) was 95% (inactive).
Consider `Cc1ccc2nc(N3CCC(C(=O)N4CCN(c5cccc(C)c5C)CC4)CC3)[nH]c2c1`, for which the survival was 76% (inactive).
On to `c1ccc(C(c2nnnn2C2CCCC2)N2CCN(c3ccccc3)CC2)cc1` (configuration not stated), for which the survival is 108% (inactive).
Under `COc1cccc(-c2cc(C(=O)N3CCN(c4ccccc4OC)CC3)no2)c1` stands -9% (active); under `COc1cc(NC(=O)CSc2ncc3c(n2)-c2ccc(Cl)cc2N(Cc2ccccc2)S3(=O)=O)cc(OC)c1`, 65% (inactive); under `COc1ccc(S(=O)(=O)c2cc3cc(C(C)(C)C)cc(O)c3oc2=O)cc1`, 10% (active).
Under `COc1ccc(N2CCN(CC(O)COc3ccccc3C(C)(C)C)CC2)cc1` (configuration not stated) stands -3% (active).
As for `COc1ccc(OC)c2sc(N3CCN(C(=O)c4ccco4)CC3)nc12`, the survival is 76% (inactive).
On to `CCOc1ccccc1CNC(=O)CN1C(=O)c2cccnc2Oc2ccc(C)cc21`, for which the survival was 136% (inactive).
Under `COc1ccc(Cn2nnc3c(=O)[nH]c(C4CCN(C(=O)c5ccc(C)cc5)CC4)nc32)cc1OC` stands 53% (inactive).
Regarding `Cc1ccc(-n2ncc3c(NCCc4ccccc4)ncnc32)cc1Cl`, the survival was 65% (inactive).
Under `CCCNC(=O)Cn1c(=O)c2cccn2c2cccnc21` stands 89% (inactive); under `CCN(C(=O)c1sc2nc3n(c(=O)c2c1C)CCCCC3)c1ccc(OC)cc1`, 83% (inactive); under `CC(C)(C)OC(=O)N1CCC(c2c(C(=O)NCCN3CCc4ccccc4C3)cnn2-c2ccc(F)cc2F)CC1`, 81% (inactive).
Under `CC(CCc1ccccc1)NC(=O)CSc1n[nH]c(-c2ccccc2)n1` (configuration not stated) stands 71% (inactive).
For the compound `COc1ccc(-c2nc(CCNC(=O)c3cccs3)cs2)cc1OC`, the survival was 159% (inactive).
Under `CC(C)c1ccc(NC(=O)N2c3ccccc3Sc3ccccc32)cc1` stands 5% (active).
Consider `CCOC(=O)c1cc2c(=O)n3ccccc3nc2n(Cc2ccco2)c1=NC(=O)c1ccc(C(C)(C)C)cc1`, for which the survival was 72% (inactive).
Under `Cc1ccc(CNC(=O)CCCCCn2c(=O)c3sccc3n(CC(=O)N(C)c3ccccc3)c2=O)cc1` stands 83% (inactive); under `CCOC(=O)c1cnc2c(C)cc(C)cc2c1NCCN1CCOCC1`, 53% (inactive); under `Cc1ccc(CCNC(=O)c2ccc(CSCc3ccccc3C)o2)cc1`, 0% (active).
Under `CCCC(=O)Nc1ccc2c(C)cc(C)nc2n1` stands 99% (inactive); under `COc1ccccc1OCC(=O)N1CCC(c2nc3ccccc3o2)CC1`, -12% (active).
Regarding `Cc1c(CCC(=O)N2CCCCC2)c(=O)oc2cc3occ(C(C)(C)C)c3cc12`, the survival is 74% (inactive).
As to `CCOC(=O)CSc1nc2ccccc2c(=O)n1CCc1ccc(OC)c(OC)c1`, the survival was 124% (inactive).
The value for `CCN(C(=O)Cn1c(=O)oc2cc(Cl)ccc21)c1cccc(C(F)(F)F)c1` was 83% (inactive).
For `CCCCCCn1c(CNC(=O)c2ccccc2)nc2ccccc21`, the survival is 91% (inactive).
The value for `CCOC(=O)c1cc(-c2ccccc2)n(-c2cccc(C(=O)Nc3cccc(F)c3)c2)c1C` was 131% (inactive); that for `O=C(Cc1cccc([N+](=O)[O-])c1)NCc1nc2cccnc2n1Cc1ccc(F)cc1` was 133% (inactive).
Take `O=C(c1ccc2c(c1)N(Cc1cccc(Cl)c1)C(=O)c1ccccc1S2)N1CCOCC1`: the survival was 99% (inactive).
The value for `Fc1ccc(C(Nc2ccccc2Cl)c2nnc(-c3ccccc3Cl)o2)cc1` (configuration not stated) was 89% (inactive); that for `COc1ccccc1CNC(=O)c1cc2c(s1)-c1ccccc1OC2` was 92% (inactive); that for `CCCc1cc(=O)[nH]c2nnc(SC(C)CC)n12` (configuration not stated) was 80% (inactive).
The value for `O=S(=O)(c1ccc2nc(Nc3cccc(F)c3)ccc2c1)N1CCCC1` was 75% (inactive); that for `CN(Cc1ccccc1)S(=O)(=O)c1ccc(F)c(C(=O)Nc2cc(Cl)cc(Cl)c2)c1` was 76% (inactive).
Under `CCCCCOC(=O)CSc1ncnc2sc3c(c12)CCC(C)C3` (configuration not stated) stands -1% (active).
As to `CCN(CC)CCN(C(=O)c1ccc(C(=O)OC)cc1)c1nc2ccc(Cl)cc2s1`, the survival is -6% (active).
Under `CCCCN(C)C(=O)Cn1ncc2c([nH]c3ccc(C)cc32)c1=O` stands 81% (inactive).
Under `CCc1ccc(C(=O)c2cn(CC(=O)Nc3cccc(OC)c3)c3ccc(OC)cc3c2=O)cc1` stands 77% (inactive).
Under `Cc1ccc(S(=O)(=O)c2nc(-c3ccco3)oc2SC(C)C)cc1` stands 49% (inactive); under `Cc1ccc(-c2cc(C(=O)Oc3ccc(C#N)cc3)no2)cc1`, 88% (inactive).
For `COc1ccc(OCCCn2c(C)nc3cc(C)c(C)cc32)cc1`, the survival was 67% (inactive).
Take `CCOC(=O)c1cc(-c2ccc(OC)c(S(=O)(=O)NCc3ccccc3Cl)c2)on1`: the survival is 79% (inactive).
The value for `O=S(=O)(Nc1cccc(-c2ccc(N3CCCCC3)nn2)c1)c1cccc(F)c1` was 119% (inactive).
Under `CCn1nc(-c2ccccc2)c(-c2ccccc2)c(C(=O)Nc2ccc(NC(C)=O)cc2)c1=O` stands 88% (inactive); under `O=C(Cn1ncc2c([nH]c3ccccc32)c1=O)NCc1cccc(Cl)c1`, -3% (active).
The value for `CCOC(=O)c1cccc(NS(=O)(=O)c2c(C)nc3sc(C)cn3c2=O)c1` was 81% (inactive); that for `O=C(NCc1ccccc1Cl)c1cc2c(s1)-c1ccccc1SC2` was 74% (inactive); that for `CCS(=O)(=O)NCCc1sc2nc(-c3ccc(OC)cc3)nn2c1C` was 71% (inactive).
For `O=C(CSc1ncc2c(n1)-c1ccc(Cl)cc1N(Cc1ccccc1)S2(=O)=O)Nc1ccc(F)c(F)c1`, the survival is 129% (inactive).
Under `N#Cc1c(-n2ncnc2-c2ccccc2C(F)(F)F)sc2c1CCCCC2` stands 4% (active); under `Cc1ccccc1NC(=O)c1c(NC(=O)C(C)Oc2cccc(Cl)c2)sc2c1CCCC2` (configuration not stated), 61% (inactive); under `Cc1ccoc1C(=O)Nc1ccccc1C(=O)O`, 102% (inactive).
The value for `COc1ccc(/C=C/C(=O)Nc2ccc(Cl)c(Cl)c2)cc1OC` was 5% (active); that for `CNC(=O)c1c(NC(=O)c2ccc(S(=O)(=O)N3CCC(C)CC3)cc2)sc2c1CCC2` was 129% (inactive); that for `CCOCN(C(=O)Cn1c(C)nc2ccccc21)c1c(C)cccc1CC` was 124% (inactive).
The value for `CC(=O)Nc1ccc(NC(=O)c2cc3sccc3n2Cc2ccc(Cl)cc2)cc1` was 91% (inactive); that for `CCc1ccc(NC(=O)CCn2cnc3ccccc3c2=O)cc1` was 72% (inactive); that for `CCOC(=O)c1cccc(NC(=O)N2CC(CC)Sc3ccccc32)c1` (configuration not stated) was 84% (inactive).
For `Cc1ccc(NC(=O)CC(c2ccc(F)cc2)N2Cc3ccccc3C2=O)cc1C` (configuration not stated), the survival was 88% (inactive).
For the compound `Nc1n[nH]c(N)c1N=Nc1ccc(Cl)cc1`, the survival was 107% (inactive).
On to `CCCSc1oc(-c2cccs2)nc1S(=O)(=O)c1ccc(C)cc1`, for which the survival was 39% (inactive).
The value for `Cc1c(Cl)cccc1-n1ncc(C(=O)N2CCN(C)CC2)c1C1CCN(C(=O)OC(C)(C)C)CC1` was 87% (inactive).
The value for `CCC(=O)C1=C(c2ccccc2)N(C(=O)CC)n2c(nnc2C2CCCCC2)S1` was 14% (active); that for `CCOc1ccc(C(=O)Nc2ccc(-n3nncc3-c3ccccc3)cc2)cc1OCC` was 135% (inactive).
The value for `CNC(=O)c1c[nH]c2ccc(S(=O)(=O)Nc3cccc(Cl)c3C)cc2c1=O` was 82% (inactive).
For `Cc1cc(C)c(NC(=O)c2sc3nc(C)cc(C)c3c2N)c(C)c1`, the survival was 73% (inactive).
The value for `Oc1c(C(Nc2ccccn2)c2ccccc2F)ccc2cccnc12` (configuration not stated) was 135% (inactive); that for `O=c1cc2nc(-c3ccccc3F)nc(SCc3ccc(Br)cc3)n2[nH]1` was -2% (active).
Regarding `CCCCCn1c(CNC(=O)c2ccccc2)nc2ccccc21`, the survival was 89% (inactive).
The value for `COc1ccc(N2CC3=C(C2=O)C(c2ccc(Br)cc2)NC(=O)N3C)cc1` (configuration not stated) was 156% (inactive); that for `CCOC(=O)N1CCN(C(=O)c2c(C)nn(-c3cccc(C)c3)c2-n2cccc2)CC1` was -3% (active); that for `Cc1cc(S(=O)(=O)Nc2cc3c(cc2N2CCOCC2)n(C)c(=O)n3C)ccc1F` was 82% (inactive).
For the compound `COc1ccc2c(c1)-c1nc(NC(=O)c3ccccc3F)sc1CC2`, the survival was -1% (active).
Under `CCC(Sc1nc(N)cc(=O)[nH]1)C(=O)NC(C)c1ccccc1` (configuration not stated) stands 103% (inactive); under `Cc1scc(-c2ccccc2)[n+]1CCO`, 109% (inactive).
